Several values for one entry are separate records, joined by “and”; a condition that tells them apart may be missing. Identical values can stand only once.
Test system: HCC1569
Test: H1.0 immunofluorescence intensity relative to DMSO (% of DMSO); higher = stronger H1.0 induction, active = 140 or more
Conditions: concentration: 10 µM; 24 h
Procedure, shortened: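 Using 384-well plates with 800 cells per well in RPMI plus 10% FBS, HCC1569 and TDF cells were exposed to compounds at 10 µM, in triplicate, for 24 h at 37 °C. Imaging of six fields per well at ×10 followed H1.0 and DAPI staining. The reported quantity, H1.0 nuclear intensity or cell number, is a median of replicates given as percent of the plate control, and HCC1569 values were smoothed for positional effects.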
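Also: TDF is a line of transformed human dermal fibroblasts of mesenchymal origin.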

Structure (SMILES) | H1.0 immunofluorescence intensity
O=C1NC(=O)C(c2c[nH]c3ccccc23)=C1c1c[nH]c2ccccc12 [Bisindolylmaleimide IV] | 136 (inactive)
O=C1c2ccccc2-c2nc3nnnn3nc21 [PDK1/Akt/Flt Dual Pathway Inhibitor] | 56.9 (inactive)
CCN(CC)CCNC(=O)c1c(C)[nH]c(C=C2C(=O)Nc3ccc(Cl)cc32)c1C | 213 (active)
COc1ccc(CCN(C)CCCC(C#N)(c2ccc(OC)c(OC)c2)C(C)C)cc1OC.Cl (racemic) | 95.5 (inactive)
C[C@H](C(=O)O)c1cccc(C(=O)c2ccccc2)c1 [(S)-(+)-Ketoprofen] | 100 (inactive)
CC1(C)C(C(=O)O)N2C(=O)CC2S1(=O)=O (stereo not given) [Sulbactam] | 108 (inactive)
CC(C(=O)O)c1cccc(C(=O)c2ccccc2)c1 (stereo not given) [Ketoprofen] | 101 (inactive)
N#Cc1ccc2c(c1)CCN(CCC1CCC(NC(=O)c3ccnc4ccccc34)CC1)C2 (stereo not given) | 158 (active)
Cc1cc(Nc2ccc(NC(=O)c3ccc(Nc4ccnc5ccccc45)cc3)cc2)nc(N)n1 | 83.8 (inactive)
C[n+]1cc2c3c(ccc2c2ccc4cc5c(cc4c21)OCO5)OCO3.[Cl-] [Sanguinarine chloride] | 178 (active)
CCCCCCCCCCCCCCCCCCOCC(COP(=O)([O-])OCC[N+](C)(C)C)OC (stereo not given) | 162 (active) and 103 (inactive)
COS(=O)(=O)[O-].C[n+]1c2ccccc2nc2ccccc21 [5-methylphenazin-5-ium methyl sulfate] | 688 (active)
COc1ccc(CCN(C)CCCC(C#N)(c2ccc(OC)c(OC)c2)C(C)C)cc1OC (stereo not given) [Verapamil] | 98.6 (inactive)
C=CC(=O)N1C/C(=C\c2ccc([N+](=O)[O-])cc2)C(=O)/C(=C/c2ccc([N+](=O)[O-])cc2)C1 [1-acryloyl-3,5-bis((E)-4-nitrobenzylidene)piperidin-4-one] | 145 (active)
Clc1ccc(N/N=C(\c2ccccc2)c2ccccn2)nc1 | 111 (inactive)
Cc1ccccc1N(C)C(=O)c1ccc(S(=O)c2nccs2)c([N+](=O)[O-])c1 (stereo not given) | 131 (inactive)
NC(=O)Nc1cc(-c2cccc(F)c2)sc1C(=O)NC1CCCNC1 (stereo not given) | 60.3 (inactive)
CC(=O)C1(O)Cc2c(O)c3c(c(O)c2C(OC2CC(N)C(O)C(C)O2)C1)C(=O)c1ccccc1C3=O (stereo not given) [Idarubicin] | 584 (active)
CCCCCC(O)C=CC=CCCCCCCCCCC(=O)O (stereo not given) | 96.8 (inactive)
Cl.NC1C=CC=C(C(=O)O)C1 (stereo not given) [Gabaculine hydrochloride] | 105 (inactive)

Structure (SMILES) | H1.0 immunofluorescence intensity
Cc1c(C(=O)NN2CCCCC2)nn(-c2ccc(Cl)cc2Cl)c1-c1ccc(I)cc1 | 96.5 (inactive)
Cc1[nH]nc2ccc(-c3cncc(OCC(N)Cc4ccccc4)c3)cc12 (stereo not given) | 92 (inactive)
O=C(NC1=CNNC1=C1N=c2ccc(CN3CCOCC3)cc2=N1)NC1CC1 | 58.9 (inactive)
c1cc(-c2cnn3cc(-c4ccc(N5CCNCC5)cc4)cnc23)c2cccnc2c1 | 100 (inactive)
CCC(C)(C)C(=O)OC1CC(C)C=C2C=CC(C)C(CCC3CC(O)CC(=O)O3)C21 (stereo not given) [Simvastatin] | 106 (inactive)
CCN(CC)CCCC(C)Nc1c2ccc(Cl)cc2nc2ccc(OC)cc12.Cl.Cl (stereo not given) [Quinacrine dihydrochloride] | 133 (inactive)
COc1ccc(CNC(=O)Nc2ncc([N+](=O)[O-])s2)cc1 [GSK-3b Inhibitor VIII] | 128 (inactive)
CN(C)CCCN1c2ccccc2Sc2ccc(C(F)(F)F)cc21.Cl [Triflupromazine hydrochloride] | 113 (inactive)
CCOC(=O)N1CCC(=C2c3ccc(Cl)cc3CCc3cccnc32)CC1 [Loratadine] | 103 (inactive)
S=C([S-])N1CCCC1.[NH4+] [Ammonium pyrrolidinedithiocarbamate] | 126 (inactive)
NC(CCC(=O)NC(CS)C(=O)NCC(=O)O)C(=O)O (stereo not given) [Glutathione] | 93 (inactive)
CCCCCC=CCC=CCC=CCC=CCCCCCC(=O)O [Adrenic acid (22:4 n-6)] | 99.9 (inactive)
Nc1ncnc2c1nc(N)n2[C@@H]1O[C@H](CO)[C@@H](O)[C@H]1O | 76.3 (inactive)
CCN(CC)CCCC(C)Nc1cc(/C=C/c2ccccc2Cl)nc2cc(Cl)ccc12 (stereo not given) | 102 (inactive)
COc1ccc(Cn2cc(C(=O)O)c(=O)c3ccccc32)cc1 | 116 (inactive)
O=C(c1ccc(Nc2nccc(-c3cc4ccccc4s3)n2)cc1)N1CCC(N2CCCC2)CC1 | 174 (active)
O=S(=O)(NCc1cccc2ccccc12)c1cc(Cl)c(Oc2cccc(N3CCNCC3)c2)s1 | 122 (inactive)
Cc1ccc([N+](=O)[O-])cc1S(=O)(=O)N(C)N=Cc1cnc2ccc(Br)cn12.Cl.O.O [PI 3-Ka Inhibitor VIII] | 125 (inactive)
CC1(C)CC=C(c2ccccc2)c2cc(/C=C/c3ccc(C(=O)O)cc3)ccc21 | 111 (inactive)
O=C(O)C1=CC(O)C(O)C(O)C1 (stereo not given) [Shikimic acid] | 100 (inactive)

From the supplement of paper PMC7156485
